In PubChem BioAssay (NCATS):
Results filed as inconclusive are left out. A number with no mark means an inactive call. The source made the active and inactive calls. Calls come from the whole dose curve; as a rule, active = well fitted inhibition curve with a large enough effect; inconclusive = small, poorly fitted or top-dose-only effect; inactive = flat fitted curve, though single readings scatter.

What follows are compounds tested against Calcium and integrin-binding protein 1 (Homo sapiens) (UniProt Q99828) (assay: Primary qHTS for Identification of Calcium Integrin Binding Protein 1 (CIB1) Competitor (AID 1508620; note: top concentration of the series differs between compounds)). Details: CIB1-GST / FITC-alphaIIb peptide fluorescence polarization; series mostly up to 114 µM; activity change, negative = inhibition: at the top concentration.
Sequence of Calcium and integrin-binding protein 1 (Homo sapiens) (Q99828 whole entry, looked up): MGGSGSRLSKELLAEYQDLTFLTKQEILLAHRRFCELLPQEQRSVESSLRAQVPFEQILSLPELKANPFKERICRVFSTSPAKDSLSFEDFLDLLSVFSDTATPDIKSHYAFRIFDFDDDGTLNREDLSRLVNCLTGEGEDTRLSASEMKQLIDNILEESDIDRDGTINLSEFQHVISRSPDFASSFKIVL
Method in brief: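 Fluorescence polarization competition: GST-tagged CIB1 (1 uM final) preincubated with compound 15 min at room temperature, then FITC-labelled alphaIIb peptide (100 nM final) added. After 15 min at room temperature, polarization read at Ex 480/Em 540.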
% is set by controls: 0 for no effect and ±100 for the full control effect.

SMILES	activity change, negative = inhibition	Potency
Cc1ccccc1C(=O)N1CCc2cc(-c3nc(NC(=O)CC4CCCCC4)sc3C)ccc21	4.03%	
CN(CC(=O)Nc1ccc(N2CCOCC2)cc1)Cc1ccccc1O	-16%	
COc1ccc(C2Nc3ccccc3C(=O)N2CCc2ccccc2)cc1COc1ccc(NC(C)=O)cc1 (stereo not given)	0.0291%	
COc1ccc(C2NC(=O)c3ccccc3N2)cc1COc1c(C)cc(NC(C)=O)cc1C (stereo not given)	2.15%	
COc1ccc(NC(=O)CN(C)C(=O)c2cc3c(s2)CCC3)cc1	0.74%	
COC(=O)c1c(NC(=O)COC(=O)c2ccc(Cl)cc2[N+](=O)[O-])sc2c1CCCCC2	-0.0089%	
CC1=C(C(=O)Nc2ccccc2C)C(c2ccccc2Br)N=C(Nc2nc3ccccc3o2)N1 (stereo not given)	-0.382%	
O=C(NC1CCCc2c1cnn2CCO)c1ccccn1 (stereo not given)	1.06%	
O=C1CCCC2=C1C(c1ccccc1Cl)N=C(c1ccccn1)N2 (stereo not given)	-9.1%	
COc1ccc(/C=C2/C(=O)Nc3ccccc32)cc1O	-15.2%	
O=C(O)CNc1cccc(-c2nn3c(=O)cc(N4CCNCC4)nc3s2)c1	-10.9%	
Nc1c(-c2ccccc2)cc[nH]c1=O	-8.82%	
O=c1c2ccccc2nc2sc(Nc3ccc(Sc4ccccc4)cc3)nn12	2.89%	
CC(C)c1ccccc1-c1ncc(F)c(NC(C)(C)c2ccc(-c3cccnc3)cc2)n1	-2.26%	
Fc1cc(Nc2nc(-c3ccncc3)nc3ccccc23)ccc1-c1ccnc(C(F)(F)F)c1	8.08%	
O=C1NS(=O)(=O)c2cscc21	3.07%	
COc1ccc2ccccc2c1CN(C)CC(=O)Nc1ccc(N2CCOCC2)cc1	-1.81%	
Cc1ccc(NS(=O)(=O)c2cc3c(cc2Cl)CCC(=O)N3)cc1C		inactive
Cc1ccccc1C[C@H](C(=O)O)N1C(=O)c2ccc(C(=O)O)cc2C1=O	2.29%	
CCCCN(CCCNC(=S)NCCCc1cnc[nH]1)c1ccc(Br)cn1	-3.53%	

SMILES	activity change, negative = inhibition	Potency
COc1cccc(CNc2ccc(S(=O)(=O)Nc3ccc(N4CCNCC4)cc3)cc2)c1O	-3.5%	
CCOC(=O)C1CCN(C(=O)C(C)(C)NC(=O)Nc2cccc(C(=O)OC)c2)CC1	-16.4%	
O=S(=O)(c1ccc2c(c1)OCCO2)N1CCN(S(=O)(=O)c2ccco2)CC1	0.0515%	
NC(=O)C1CCN(c2cc(-c3ccc4c(c3)OCCCO4)ncn2)CC1	1.3%	
O=S1(=O)N=C(Sc2ccc3c(c2)OCCO3)c2ccccc21	-6.66%	
COc1cccc(S(=O)(=O)NC2CCN(C#N)C2)c1 (stereo not given)	6.45%	
Oc1ccc(CNc2cccnc2)c2cccnc12	4.29%	
C[C@@H](NC(c1ccc(F)cc1)c1ccc2cccnc2c1O)c1ccccc1 (stereo not given in full)		inactive
COc1cccc(C2c3c(ncn(-c4ccccc4SC)c3=N)Oc3ccc4ccccc4c32)c1 (stereo not given)	8.09%	
Cc1ccc(OCCn2c(CCNC(=O)C3CC3)nc3ccccc32)cc1	16.1%	
CCOC(=O)C1CCN(C(=O)C(C)(C)NC(=O)Nc2cccc(OC)c2)CC1	-6.79%	
CN(CC(=O)Nc1ccc(N2CCOCC2)cc1)Cc1cccc2ccccc12	1.24%	
Cc1cnc(-c2ccccc2C(C)C)nc1NCc1ccc(C2CCCNC2)cc1 (stereo not given)	0.936%	
S=C(NCCCN(Cc1ccc(Cl)c(Cl)c1)c1ccc(Br)cn1)NCCc1cnc[nH]1	0.0503%	
COc1ccc(-c2nc3ccccc3c(=O)n2Cc2ccco2)cc1COc1ccc(NC(C)=O)cc1	-10.3%	
COc1cccc(NC(=S)N2CCN(c3cc(C(F)(F)F)cc(C(F)(F)F)c3)CC2)n1	3.43%	
CCc1cccc(CC)c1OCc1cc(C2Nc3ccccc3C(=O)N2Cc2ccco2)ccc1OC (stereo not given)	1.8%	
CCCC1CCN(C(=O)CC(c2ccc3c(c2)OCO3)c2c(O)cc(OC)cc2OC)C1 (stereo not given)	2.16% [at 228 µM]	
Cc1ccc(NS(=O)(=O)c2cc3c(cc2Cl)CCC(=O)N3)cc1Cl		inactive
Cc1cc2c(s1)c1cnn(Cc3ccc(C)c(F)c3)c(=O)c1n2C	8.21%	
